NALP1 yeast inh: NALP1 inhibition. AID 2071. inhibition, % at 10 µM. S. cerevisiae NALP1/ASC/caspase-1 growth, X-gal OD620, 72 h. 280,000 compounds, 0.61% hits; in the data active = inhibition mostly above about 24%, no sharp cut-off; inactive = mostly below about 32%
NALP3 yeast inh: NALP3 inhibition in yeast. Yeast reconstituted NLRP3/ASC/caspase-1, beta-gal luminescence, 24 h. inhibition, % at 10 µM. 330,000 compounds, 0.39% hits. AID 2825;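 active = inhibition of 50% or more; inactive = inhibition below 50%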;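 note: plate controls were induced DMSO wells for no effect and uninduced yeast grown without galactose for full effect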
EBNA-1 inh: blocks EBNA-1 binding to DNA; 300,000 compounds, 0.34% hits; EBNA-1 DNA binding, fluorescence polarization; inhibition, % at 14.8 µM; in the data active = inhibition above about 28%
PolyA inh: blocks polyadenylation in yeast reporter cells | S. cerevisiae SKY197-pL101 polyadenylation reporter, beta-gal luminescence; efflux-impaired pdr1/pdr3 knockout yeast; score 100 = 6 SD above DMSO | activity score, % at 12 µM | 300,000 compounds, 0.02% hits | AID 1875;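 active = lowest replicate activity score at least 50, where 100 means six control SD above control mean; inconclusive = lowest score under 50 but half or more replicates reach 50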;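 note: yeast exposed to compound for 9 h at 30 °C; higher score means more reporter readthrough which indicates perturbed polyadenylation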
dFosB act-1: activators of mouse delta FosB homodimer; P13346; purified delta FosB, TAMRA-CDK5 oligo fluorescence polarization; percent of positive-control signal above neutral wells; activation, % at 25 µM; 340,000 compounds, 0.99% hits;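 active = mean activation above about 17%, with every replicate also reaching it, limit read from the data, passing the limit was not always enough; inconclusive = only one of the two conditions met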
Target sequence (P13346 whole entry, looked up): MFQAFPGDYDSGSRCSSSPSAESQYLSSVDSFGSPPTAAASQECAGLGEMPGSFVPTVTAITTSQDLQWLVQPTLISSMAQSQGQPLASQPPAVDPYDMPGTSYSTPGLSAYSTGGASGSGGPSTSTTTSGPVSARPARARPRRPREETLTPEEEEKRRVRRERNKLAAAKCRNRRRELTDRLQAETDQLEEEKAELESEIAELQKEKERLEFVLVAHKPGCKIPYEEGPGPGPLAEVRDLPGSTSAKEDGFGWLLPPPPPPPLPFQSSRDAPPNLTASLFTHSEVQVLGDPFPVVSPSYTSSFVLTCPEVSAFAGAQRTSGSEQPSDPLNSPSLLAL
ZTA DNA inh: ZTA (EBV) inhibition in EBNA-1 counter-screen; P03206; ZTA-DNA binding, fluorescence polarization; inhibition, % at 11 µM; 320,000 compounds, 0.15% hits; AID 2234; in the data active = inhibition above about 33%
Target sequence (P03206 whole entry, looked up): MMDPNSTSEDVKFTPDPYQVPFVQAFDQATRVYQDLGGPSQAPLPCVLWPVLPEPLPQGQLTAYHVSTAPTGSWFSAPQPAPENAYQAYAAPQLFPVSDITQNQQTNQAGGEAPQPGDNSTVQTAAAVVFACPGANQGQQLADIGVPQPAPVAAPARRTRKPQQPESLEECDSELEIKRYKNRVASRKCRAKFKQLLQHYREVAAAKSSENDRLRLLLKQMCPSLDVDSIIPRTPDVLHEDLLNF
dFosB act-2: enhances mouse delta FosB homodimer binding to DNA; shares compounds with dFosB act-1; purified delta FosB, TAMRA-CDK5 oligo fluorescence polarization; normalised: neutral wells 0, positive control 100; 2,400 tested, under 10 active; activation, % at 24.9 µM; AID 588690;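 active = highest replicate activation at or above 34% and every replicate reaching that threshold; inconclusive = meets only one of the two criteria; inactive = meets neither criterion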;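 note: higher polarization means more probe DNA bound by delta FosB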
Active calls of the source: *; ? = inconclusive; / = no result shown. Hits are enriched below; roughly 2.2% of the tested compounds scored in any of these assays.

SMILES | NALP1 yeast inh | NALP3 yeast inh | EBNA-1 inh | PolyA inh | dFosB act-1 | ZTA DNA inh | dFosB act-2
O=C(NC1CCN(Cc2ccccc2)CC1)c1cccc(S(=O)(=O)Nc2ccc(SC(F)F)cc2)c1 | / | 19 | / | / | 26* | / | 2
CCN(CC)S(=O)(=O)c1ccc(-n2cnc3cc(C)c(C)cc32)nc1 | 1 | 1 | -1 | -3 | -2 | 3 | /
COc1cc(Br)ccc1C1CC(=O)C(C)C(c2ccc(Br)cc2OC)N1 (configuration not stated) | 15 | 9 | 5 | -4 | -17 | 4 | /
CCOc1cc(/C=C2/NC(=O)N(CC(=O)Nc3cccc(C)c3)C2=O)ccc1O | 0 | 0 | -1 | 5 | 19* | 11 | 5
O=C(Nc1ccccc1C(=O)NC(Cc1ccccc1)C(=O)NC1CCCCC1)c1ccccc1 (configuration not stated) | 22 | 27 | 13 | -6 | 21* | 9 | 5
CCc1c(O)nc(SCC(=O)Nc2ccccc2)n(-c2ccccc2)c1=O | 7 | 10 | 9 | 14 | -3 | -4 | /
Nc1ccccc1-c1nc2ccccc2[nH]c1=O | 15 | 32 | / | -6 | -4 | / | /
O=C(Nc1cccnc1Cl)c1cc(-c2ccc(F)cc2)on1 | 30 | 6 | -4 | 4 | 84* | -8 | 1
Cn1c(CC(=O)Nc2ccccc2)cc2ccccc21 | -8 | 32 | 4 | 7 | -4 | -12 | /
O=C(Nc1nc(-c2ccccc2)cs1)c1ccc2c(=O)n3c(nc2c1)CCCCC3 | 20 | 15 | 25 | -2 | 18* | 12 | 5
C#CCOCCOCCOCCNc1nc(N2CCN(C(=O)[C@H](CCCN=C(N)N)n3cc(C(N)[C@H](C)CC)nn3)CC2)nc(N2CCN(C(=O)[C@H](CCCN=C(N)N)n3cc(C(N)[C@@H](C)CC)nn3)CC2)n1 (some centres not stated) | / | 8 | / | / | 22* | / | -5
O=C1c2cc(O)c(O)cc2S(=O)(=O)C1c1ccccc1 (configuration not stated) | / | 13 | 2 | -13 | -2 | 1 | /
COCCn1c(SCC(=O)c2c(N)n(C3CC3)c(=O)[nH]c2=O)nnc1-c1ccc(Cl)cc1 | / | 0 | / | / | 21* | -15 | 1
CCOC(=O)C1(C)NC(c2ccco2)C2C(=O)N(CC)C(=O)C21 (configuration not stated) | -6 | 4 | 4 | 17 | -1 | -9 | /
CCN(CC)C(=O)c1sc(NC(=O)Cc2ccccc2)c(C#N)c1C | -4 | -9 | -1 | 6 | -7 | -4 | /
CC(C)[C@H](NC(=O)N1CC(=O)Nc2ccccc21)C(=O)N1CCC[C@@H]1C(=O)O | 20 | -2 | 2 | -4 | 1 | 2 | /
COc1ccccc1NC(=O)C(C)OC(=O)c1cc2ccccc2[nH]1 (configuration not stated) | / | 19 | / | / | -8 | -10 | /
O=C(Cn1nc(C(=O)O)c2ccccc2c1=O)Nc1cccc(S(=O)(=O)N2CCCCCC2)c1 | / | 4 | / | / | 32* | / | -1
Cc1ccc(SCc2nc3ccccc3n2CC(=O)Nc2c(C)cccc2C)cc1 | -4 | 3 | 0 | -3 | 32* | -15 | 0
O=C(NCCc1ccccc1)C1CCC(CNc2nc(=S)[nH]c3ccccc23)CC1 (configuration not stated) | 14 | 11 | 18 | 2 | 24* | -1 | 6
COc1ccc(C(=O)Nc2ccccc2C(=O)NC(Cc2ccc(O)cc2)C(=O)NNC(=O)c2ccccc2Cl)cc1 (configuration not stated) | 5 | -15 | 3 | 18 | 42* | -12 | 5
O=C(CCc1nc2ccccc2c(=O)[nH]1)Nc1nc(-c2cccs2)cs1 | / | -8 | 10 | -20 | 26* | 6 | -1
COc1ccc(Cl)cc1NC(=O)c1nnn(CC(=O)Nc2cc(C)cc(C)c2)c1N | 8 | 12 | 1 | 10 | 103* | 4 | 1
COc1cccc(/C=C2/Sc3ccc(C(=O)NCCCN4CCCC4)cc3NC2=O)c1 | 20 | 3 | -6 | -5 | 37* | 3 | 4
OCCN1CCN(c2nc(-c3ccccc3O)nc3ccccc23)CC1 | 26 | 14 | 6 | 14 | 24* | 3 | 6
SMILES | NALP1 yeast inh | NALP3 yeast inh | EBNA-1 inh | PolyA inh | dFosB act-1 | ZTA DNA inh | dFosB act-2
COc1ccc(C2C3=C(N=C4SCC(=O)N42)c2ccccc2CC3)cc1OC (configuration not stated) | 5 | -1 | -4 | 6 | -12 | -3 | /
O=C(c1ccc(Cn2c(=S)[nH]c3ccccc3c2=O)cc1)N1CCN(c2ccccn2)CC1 | 0 | 14 | -1 | -9 | -5 | 6 | /
CC1Nc2ncnc(N3CCc4ccccc4C3)c2N(Cc2ccc(Br)cc2)C1=O (configuration not stated) | / | 19 | -10 | 9 | 51* | -4 | -1
CC(C)c1ccc(NC(=O)c2cc(Br)ccc2Br)cc1 | 18 | 3 | -11 | -30 | 2 | -10 | /
O=C(Nc1cccc(S(=O)(=O)N2CCCCC2)c1)c1c2c(nc3ccccc13)CCN(Cc1ccccc1)C2 | 32 | 11 | 14 | 11 | 52* | 5 | -2
O=C(CSc1nc(-c2ccccc2)cc(C(F)(F)F)n1)NCc1cccs1 | -5 | 10 | 2 | 6 | 27* | -18 | 1
NC(=O)c1nsc(C(=O)N(c2ccccc2F)C(C(=O)NCc2ccc(F)cc2)c2ccc(O)cc2)c1N (configuration not stated) | 16 | 11 | 22 | -9 | 44* | 26 | 5
COC(=O)c1cc(NC(=O)c2ccc(Cn3cc(Cl)cn3)o2)cc(C(=O)OC)c1 | 12 | -8 | 3 | 5 | 21* | 10 | -1
O=C(Nc1ccccc1F)Nc1cccnc1Cl | / | -9 | -12 | -5 | 2 | 5 | /
Cc1cc(C)n(CC(=O)NNC(=O)CCCOc2ccc(Cl)cc2C)n1 | 8 | 8 | -5 | -7 | 34* | -4 | 4

Assay outcomes as filed in PubChem BioAssay.
